According to the supplement of paper PMC11006884:
Of roughly 6,500 targets only a part is listed; those with a hit were picked by preference. About 2% of all pairs of compound and target were hits.

Compound: COC(=O)C#Cc1ccccc1 [methyl 3-phenylpropiolate]
Assay: log2 ratio of iodoacetamide-alkyne labeling of the cysteine site, DMSO over compound (competition); higher = stronger covalent engagement of the cysteine by the compound, active = 1 or more
Details: 500 µM; treatment time 1 h; system: HEK293T cell lysate
Method in brief: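 HEK293T lysate (2 mg/mL) was incubated with electrophile (500 µM) or vehicle for 1 h at ambient temperature and then with iodoacetamide alkyne for 1 h. Labelled proteins were clicked to sCIP-TMT reagents, pooled, digested, enriched on streptavidin and measured by Orbitrap Eclipse LC-MS/MS with FAIMS, with FragPipe quantification. The per-cysteine log2 competition ratio is mean control-channel reporter intensity over mean compound-channel reporter intensity. Across three replicates with duplicate channels, cysteines quantified in only one replicate were excluded.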

UniProt Q96KQ7, sequence (Q96KQ7 whole entry, looked up): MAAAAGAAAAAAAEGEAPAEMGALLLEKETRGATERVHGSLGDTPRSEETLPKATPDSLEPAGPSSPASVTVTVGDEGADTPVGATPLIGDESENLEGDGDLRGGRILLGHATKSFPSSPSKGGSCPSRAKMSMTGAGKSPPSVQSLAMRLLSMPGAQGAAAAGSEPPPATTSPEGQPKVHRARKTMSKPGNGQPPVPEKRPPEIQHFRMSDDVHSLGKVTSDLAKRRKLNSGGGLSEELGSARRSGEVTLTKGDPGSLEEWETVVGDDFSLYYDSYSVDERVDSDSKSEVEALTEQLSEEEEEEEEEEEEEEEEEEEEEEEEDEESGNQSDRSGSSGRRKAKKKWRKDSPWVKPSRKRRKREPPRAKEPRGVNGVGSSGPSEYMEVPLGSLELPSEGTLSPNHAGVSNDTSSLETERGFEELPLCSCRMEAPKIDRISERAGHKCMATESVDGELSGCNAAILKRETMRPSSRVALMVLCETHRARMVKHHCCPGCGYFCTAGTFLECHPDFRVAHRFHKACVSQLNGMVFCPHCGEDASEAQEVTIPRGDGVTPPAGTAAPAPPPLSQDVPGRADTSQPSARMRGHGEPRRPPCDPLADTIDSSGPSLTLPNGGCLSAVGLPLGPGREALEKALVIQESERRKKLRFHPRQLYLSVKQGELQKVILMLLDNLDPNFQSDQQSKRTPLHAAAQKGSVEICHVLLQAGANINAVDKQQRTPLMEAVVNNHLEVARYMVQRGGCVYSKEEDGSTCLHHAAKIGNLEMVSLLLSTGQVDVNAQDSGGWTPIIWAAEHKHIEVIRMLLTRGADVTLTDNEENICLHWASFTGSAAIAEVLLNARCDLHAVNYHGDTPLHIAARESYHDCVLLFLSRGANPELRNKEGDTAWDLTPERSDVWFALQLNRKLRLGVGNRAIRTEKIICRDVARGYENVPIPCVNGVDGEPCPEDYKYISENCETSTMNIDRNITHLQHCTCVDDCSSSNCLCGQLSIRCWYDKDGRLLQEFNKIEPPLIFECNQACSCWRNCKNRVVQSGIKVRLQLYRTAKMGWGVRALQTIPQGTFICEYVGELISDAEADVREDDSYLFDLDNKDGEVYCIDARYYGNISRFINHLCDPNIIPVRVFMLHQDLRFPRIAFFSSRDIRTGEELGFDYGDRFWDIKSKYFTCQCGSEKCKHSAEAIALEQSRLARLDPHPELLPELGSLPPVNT
UniProt Q92922, sequence (Q92922 whole entry, looked up): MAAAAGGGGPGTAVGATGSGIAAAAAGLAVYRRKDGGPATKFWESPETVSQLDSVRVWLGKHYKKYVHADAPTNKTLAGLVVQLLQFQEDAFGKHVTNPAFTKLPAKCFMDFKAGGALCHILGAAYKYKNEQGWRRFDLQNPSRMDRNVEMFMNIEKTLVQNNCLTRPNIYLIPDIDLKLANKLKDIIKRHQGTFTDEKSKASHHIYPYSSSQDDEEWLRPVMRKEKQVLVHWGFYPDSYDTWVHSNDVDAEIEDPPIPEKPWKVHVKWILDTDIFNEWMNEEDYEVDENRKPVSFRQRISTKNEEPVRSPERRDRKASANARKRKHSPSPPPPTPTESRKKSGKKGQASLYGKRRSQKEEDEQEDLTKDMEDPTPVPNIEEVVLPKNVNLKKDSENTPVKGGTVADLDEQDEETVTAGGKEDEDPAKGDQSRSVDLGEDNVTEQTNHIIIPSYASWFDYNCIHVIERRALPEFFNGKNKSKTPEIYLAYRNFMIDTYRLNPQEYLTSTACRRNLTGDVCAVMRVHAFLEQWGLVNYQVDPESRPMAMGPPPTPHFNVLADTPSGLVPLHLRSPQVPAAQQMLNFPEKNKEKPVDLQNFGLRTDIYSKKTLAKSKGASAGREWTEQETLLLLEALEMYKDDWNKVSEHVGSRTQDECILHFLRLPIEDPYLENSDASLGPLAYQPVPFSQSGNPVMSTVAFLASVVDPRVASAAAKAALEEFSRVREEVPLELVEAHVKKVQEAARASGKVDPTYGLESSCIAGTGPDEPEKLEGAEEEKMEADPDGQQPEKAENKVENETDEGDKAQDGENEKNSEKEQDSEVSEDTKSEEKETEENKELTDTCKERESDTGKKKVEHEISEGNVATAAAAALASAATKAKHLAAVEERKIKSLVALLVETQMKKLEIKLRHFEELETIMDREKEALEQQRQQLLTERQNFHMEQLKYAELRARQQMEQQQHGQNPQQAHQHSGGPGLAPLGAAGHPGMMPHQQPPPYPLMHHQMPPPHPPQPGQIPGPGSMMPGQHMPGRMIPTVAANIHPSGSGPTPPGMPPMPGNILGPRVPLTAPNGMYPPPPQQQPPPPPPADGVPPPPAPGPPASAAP
UniProt Q8IY17, sequence (Q8IY17 whole entry, looked up): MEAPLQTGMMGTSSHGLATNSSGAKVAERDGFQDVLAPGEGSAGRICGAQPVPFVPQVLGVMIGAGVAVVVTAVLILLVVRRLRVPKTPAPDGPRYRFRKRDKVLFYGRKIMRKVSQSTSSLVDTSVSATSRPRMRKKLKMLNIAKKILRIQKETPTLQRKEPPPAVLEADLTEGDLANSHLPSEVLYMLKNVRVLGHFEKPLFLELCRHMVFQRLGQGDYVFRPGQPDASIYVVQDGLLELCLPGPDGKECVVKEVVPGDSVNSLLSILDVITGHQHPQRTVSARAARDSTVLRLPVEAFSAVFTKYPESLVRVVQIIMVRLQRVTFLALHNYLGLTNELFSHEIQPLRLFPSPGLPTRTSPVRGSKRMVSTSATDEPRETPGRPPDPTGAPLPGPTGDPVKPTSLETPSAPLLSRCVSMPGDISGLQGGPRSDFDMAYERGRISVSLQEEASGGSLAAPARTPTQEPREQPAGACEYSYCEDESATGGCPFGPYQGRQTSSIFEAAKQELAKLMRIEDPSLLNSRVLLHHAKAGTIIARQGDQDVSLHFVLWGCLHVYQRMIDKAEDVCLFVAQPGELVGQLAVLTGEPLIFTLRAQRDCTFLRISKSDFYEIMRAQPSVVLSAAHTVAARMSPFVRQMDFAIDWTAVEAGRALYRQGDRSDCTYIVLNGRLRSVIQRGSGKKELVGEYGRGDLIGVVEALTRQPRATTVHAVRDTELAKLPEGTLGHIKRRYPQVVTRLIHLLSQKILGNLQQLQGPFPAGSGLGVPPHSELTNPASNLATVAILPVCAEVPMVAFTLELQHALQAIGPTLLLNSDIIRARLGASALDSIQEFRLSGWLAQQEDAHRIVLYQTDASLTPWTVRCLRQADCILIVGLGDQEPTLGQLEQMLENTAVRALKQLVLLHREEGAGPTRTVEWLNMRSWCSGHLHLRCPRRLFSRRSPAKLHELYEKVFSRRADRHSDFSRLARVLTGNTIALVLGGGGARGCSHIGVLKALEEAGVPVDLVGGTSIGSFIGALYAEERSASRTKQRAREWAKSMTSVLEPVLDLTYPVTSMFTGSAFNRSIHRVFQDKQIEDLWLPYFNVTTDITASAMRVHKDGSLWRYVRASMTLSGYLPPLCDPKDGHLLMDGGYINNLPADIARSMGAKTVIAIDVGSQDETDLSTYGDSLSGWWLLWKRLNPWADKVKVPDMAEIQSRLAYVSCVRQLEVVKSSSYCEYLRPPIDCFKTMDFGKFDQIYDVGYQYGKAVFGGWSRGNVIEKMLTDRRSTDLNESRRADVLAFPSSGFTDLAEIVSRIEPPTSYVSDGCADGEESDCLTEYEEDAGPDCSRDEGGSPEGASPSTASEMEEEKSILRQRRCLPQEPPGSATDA
UniProt Q96BH1, sequence (Q96BH1 whole entry): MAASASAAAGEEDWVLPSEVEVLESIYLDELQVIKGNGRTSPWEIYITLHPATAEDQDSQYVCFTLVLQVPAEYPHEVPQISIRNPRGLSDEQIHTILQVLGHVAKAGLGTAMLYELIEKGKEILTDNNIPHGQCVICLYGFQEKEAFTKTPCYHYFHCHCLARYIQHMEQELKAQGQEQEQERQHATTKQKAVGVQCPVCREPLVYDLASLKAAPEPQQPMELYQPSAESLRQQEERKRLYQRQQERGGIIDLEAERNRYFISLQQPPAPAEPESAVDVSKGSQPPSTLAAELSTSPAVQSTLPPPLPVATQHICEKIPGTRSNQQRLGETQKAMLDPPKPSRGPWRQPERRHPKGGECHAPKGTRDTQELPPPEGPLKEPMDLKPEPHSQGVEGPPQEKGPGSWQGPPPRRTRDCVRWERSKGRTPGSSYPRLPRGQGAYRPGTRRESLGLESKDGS
UniProt Q92499, sequence (Q92499 whole entry, looked up): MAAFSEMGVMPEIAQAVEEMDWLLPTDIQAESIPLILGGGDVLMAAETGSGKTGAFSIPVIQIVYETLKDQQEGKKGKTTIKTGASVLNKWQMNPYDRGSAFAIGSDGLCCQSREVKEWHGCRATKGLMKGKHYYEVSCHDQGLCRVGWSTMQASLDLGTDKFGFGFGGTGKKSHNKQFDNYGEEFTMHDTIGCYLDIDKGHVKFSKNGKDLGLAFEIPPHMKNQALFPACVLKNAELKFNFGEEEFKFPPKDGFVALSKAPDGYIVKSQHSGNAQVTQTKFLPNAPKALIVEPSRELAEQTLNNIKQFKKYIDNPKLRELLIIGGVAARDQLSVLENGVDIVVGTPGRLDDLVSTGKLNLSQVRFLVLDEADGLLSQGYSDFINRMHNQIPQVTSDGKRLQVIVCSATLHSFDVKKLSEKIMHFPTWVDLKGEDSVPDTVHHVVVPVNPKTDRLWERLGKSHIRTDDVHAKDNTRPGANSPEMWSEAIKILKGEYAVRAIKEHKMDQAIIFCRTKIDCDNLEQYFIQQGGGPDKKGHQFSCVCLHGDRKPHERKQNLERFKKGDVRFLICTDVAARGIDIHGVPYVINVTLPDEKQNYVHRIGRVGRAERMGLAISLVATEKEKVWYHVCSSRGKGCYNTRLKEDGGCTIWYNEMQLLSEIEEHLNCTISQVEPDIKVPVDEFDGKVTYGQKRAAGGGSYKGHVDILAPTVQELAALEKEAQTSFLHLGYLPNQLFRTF
UniProt Q86U28, sequence (Q86U28 whole entry, looked up): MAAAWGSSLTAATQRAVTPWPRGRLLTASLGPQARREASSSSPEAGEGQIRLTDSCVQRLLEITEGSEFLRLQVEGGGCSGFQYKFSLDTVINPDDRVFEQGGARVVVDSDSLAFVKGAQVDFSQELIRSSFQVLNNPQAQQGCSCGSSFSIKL

Target | log2 ratio of iodoacetamide-alkyne labeling
VPS13B C2907 (UniProt Q7Z7G8) | 0.889 (inactive)
PHF10 C134 (UniProt Q8WUB8) | 0.0674 (inactive)
PNPLA6 C409 (UniProt Q8IY17) | 0.4 (inactive)
UniProt Q9BSH4_C256 | -0.207 (inactive)
YOD1 C97 (UniProt Q5VVQ6) | 0.146 (inactive)
NCAPH2 C342 (UniProt Q6IBW4) | 1.07 (active)
PHIP C612 (UniProt Q8WWQ0) | -0.25 (inactive)
UniProt Q86Y56_C173 | 0.779 (inactive)
EHMT2 C617 (UniProt Q96KQ7) | 0.759 (inactive)
ZFR C974 (UniProt Q96KR1) | 0.302 (inactive)
UniProt Q8NBJ5_C412 | 0.133 (inactive)
DHX30 C461 (UniProt Q7L2E3) | 0.193 (inactive)
UniProt Q7RTV0_C46 | 0.211 (inactive)
DARS2 C371 (UniProt Q6PI48) | 0.442 (inactive)
WDFY2 C290 (UniProt Q96P53) | -0.231 (inactive)
UniProt Q7RTV0_C61 | 0.11 (inactive)
ISCA2 C146 (UniProt Q86U28) | 1.59 (active)
RNF25 C360 (UniProt Q96BH1) | 1.07 (active)

Target | log2 ratio of iodoacetamide-alkyne labeling
SMARCC1 C164 (UniProt Q92922) | 0.146 (inactive)
SMAP2 C196 (UniProt Q8WU79) | 0.318 (inactive)
ANKRD40 C358 (UniProt Q6AI12) | 1.2 (active)
DDX1 C110 (UniProt Q92499) | 0.315 (inactive)
WRNIP1 C39 (UniProt Q96S55) | -0.0706 (inactive)
UniProt Q69YQ0_C79 | 0.787 (inactive)
STRBP C40 (UniProt Q96SI9) | 0.168 (inactive)
FIGNL1 C200 (UniProt Q6PIW4) | 1.08 (active)
UniProt Q8WYL5_C626 | 1.19 (active)
MED12 C83 (UniProt Q93074) | 0.457 (inactive)
TXNDC17 C43 (UniProt Q9BRA2) | 1.34 (active)
LUZP1 C594 (UniProt Q86V48) | 1.19 (active)
UniProt Q8WZA9_C373 | 0.706 (inactive)
SECISBP2 C719 (UniProt Q96T21) | -0.258 (inactive)
HDHD3 C243 (UniProt Q9BSH5) | 0.16 (inactive)
UniProt Q7Z2T5_C265 | 0.161 (inactive)
DCUN1D4 C253 (UniProt Q92564) | 0.287 (inactive)
